# PLAP activator: activators of human placental alkaline phosphatase; P05187; AID 696; activation fold at 20 µM; purified PLAP enzyme, luminescent substrate read-out; hits give high values; 96,000 tested, 1.2% active; in the data active = activation fold above about 2
# PTPN22 act: increases human PTPN22 phosphatase activity; recombinant LYP, DiFMUP fluorescence; 0 = plate median, 100 = signal doubled; 96,000 tested, 0.11% active; activation, % at 2 µM; AID 697; Q9Y2R2;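 active = activation at 2 µM above a set limit, the mean plus 5 SD, cut at about 37% in these data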
# sEH activator: increases human soluble epoxide hydrolase activity; P34913; activation, % at 2 µM; 91,000 tested, 0.04% active; AID 717; purified human sEH enzymatic activity, activator screen; in the data active = activation above about 37%
# Target sequence (P34913 whole entry, looked up): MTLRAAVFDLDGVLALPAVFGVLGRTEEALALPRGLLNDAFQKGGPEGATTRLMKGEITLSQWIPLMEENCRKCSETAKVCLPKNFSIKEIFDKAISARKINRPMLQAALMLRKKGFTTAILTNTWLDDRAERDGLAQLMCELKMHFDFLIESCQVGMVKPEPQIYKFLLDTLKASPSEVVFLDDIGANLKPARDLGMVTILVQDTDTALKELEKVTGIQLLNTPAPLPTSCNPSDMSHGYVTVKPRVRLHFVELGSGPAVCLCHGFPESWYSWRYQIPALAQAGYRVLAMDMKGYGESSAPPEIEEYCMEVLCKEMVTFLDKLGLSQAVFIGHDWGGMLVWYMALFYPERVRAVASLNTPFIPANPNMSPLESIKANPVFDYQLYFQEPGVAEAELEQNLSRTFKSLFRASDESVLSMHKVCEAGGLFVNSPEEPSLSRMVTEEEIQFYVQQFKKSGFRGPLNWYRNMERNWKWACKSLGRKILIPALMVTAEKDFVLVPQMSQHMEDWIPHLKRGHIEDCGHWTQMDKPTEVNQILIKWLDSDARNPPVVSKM
# sEH inhibitor: blocks human soluble epoxide hydrolase activity; recombinant human sEH enzymatic activity assay; inhibition, % at 2 µM; 91,000 tested, 0.34% active; in the data active = inhibition above about 80%
# LYP inh 2: LYP (human) phosphatase inhibition; inhibition, % at 2 µM; 96,000 tested, 0.21% active; recombinant LYP catalytic domain, DiFMUP fluorescence; Q9Y2R2;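 active = inhibition at 2 µM at or above a set limit, the screen mean plus 3 SD, cut at about 24% in these data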;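 note: 0% = DMSO with enzyme and 100% = enzyme fully blocked by orthovanadate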
# EphB4 ephrin blk: blocks human EphB4 binding to ephrin-B2 | EphB4 LBD / TNYL-RAW-Alexa532 peptide, fluorescence polarization | inhibition, % at 7 µM | 97,000 tested, 0.15% active | AID 720;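 active = inhibition above the screen-wide mean inhibition plus 3 SD, cut at about 15% in these data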;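 note: 0% = DMSO wells and 100% = excess unlabeled TNYL-RAW peptide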
# * marks the source's active call; other numbers are inactive results; . = no result shown. Compounds with a hit are over-represented: about 1.6% of the library has one in this group of screens.
SMILES,PLAP activator,PTPN22 act,sEH activator,sEH inhibitor,LYP inh 2,EphB4 ephrin blk
COC(=O)Cc1cc(=O)[nH]c(/N=C(\N)Nc2ccccc2C)n1,.,-8,-3,8,8,0
CCCn1c(SCC(=O)Nc2cccc(C)n2)nnc1-c1ccco1,0.8,9,2,-2,-9,-10
Cc1n[nH]c(C)c1S(=O)(=O)N(CC(=O)Nc1ccc2c(c1)OCCO2)c1ccc(C(C)C)cc1,2*,1,-10,12,-4,1
CN(CCc1ccccn1)c1ncnc2[nH]ncc12,2.1*,6,-6,8,-2,-6
O=C(C1CCN(C2CC(=O)N(Cc3ccccc3)C2=O)CC1)N1CCCCCC1 (stereo unspecified),2*,2,5,-3,-2,6
CCN1CCN(Cc2nc3c(c(=O)n(C)c(=O)n3C)n2C(C)C(C)=O)CC1 (stereo unspecified),0.9,0,-4,6,0,-14
CCCn1c(N)c(C(=O)CN2CCN(S(=O)(=O)c3cccs3)CC2)c(=O)[nH]c1=O,1,2,7,-4,-2,6
COCCCNC(=O)C1CCCN(S(=O)(=O)c2ccc(C)cc2)C1 (stereo unspecified),.,0,0,0,-2,7
CCCC(c1nnnn1C1CCCC1)N1CCN(c2ccccc2F)CC1 (stereo unspecified),1.5,9,-5,6,-9,-5
Cc1cnn(-c2ccc3nnc(-c4ccc(Cl)cc4)n3n2)c1,0.9,-15,4,-4,17,2
Cc1ccc(S(=O)(=O)N(C)c2ccc(C(=O)N3CCN(Cc4ccc5c(c4)OCO5)CC3)cc2)cc1,2*,-5,14,-14,8,5
Cc1[nH]n(-c2ccccc2)c(=O)c1C=Nc1cnc2ccccc2c1,2.1*,-5,-2,3,1,2
c1ccc(-c2c(-c3ccccc3)n(Cc3ccco3)c3ncnc(NCCCn4ccnc4)c23)cc1,90,-6,2,-4,7,-6
CC(C)(C)c1ccccc1OCC(=O)Nc1ncn[nH]1,2*,-10,-5,6,9,-4
Cc1ccccc1NC(=O)CN1C(=O)S/C(=C\c2cccn2-c2cccc(C(=O)O)c2)C1=O,1.4,8,-8,11,-3,-12
COc1ccc(CC(=O)Nc2ccc3c(c2)CCC3)cc1OC,2.1*,7,-41,40,-7,5
CCOC(=O)c1c(NC(=O)Cn2nnc(-c3ccc(Cl)cc3)n2)sc(CC)c1C,1,-15,-4,3,16,3
Cc1ccc(C)c(N2CCN(C(=O)Cc3cn(C)c4ccccc34)CC2)c1,1.3,-4,0,1,2,-7
O=C(NNC(=O)c1cccc2ccccc12)c1ccco1,1.8,5,-10,10,0,-5
Cc1nc(SCC(=O)c2ccccc2)n[nH]1,2.2*,-4,9,-11,4,-6
COc1ccc(S(=O)(=O)N2C3CCC2CC(NC(=O)C2CC2)C3)cc1 (stereo unspecified),1,5,-7,6,-7,9
CCN1CCN(C(=O)c2ccc(NS(=O)(=O)c3ccccc3)cc2)CC1,1.3,-2,14,-11,2,0
Cc1cccc(NC(=O)CN(C)S(=O)(=O)c2ccc(Cl)cc2)n1,0.9,.,.,.,.,.
O=C(CSc1nc2ccccc2[nH]1)N1CCN(S(=O)(=O)c2ccc(Cl)cc2)CC1,2*,8,-4,-1,-6,-1
COc1cccc(/C=N/NC(=O)c2[nH]c(C)c(C(=O)N/N=C/c3cccc(OC)c3O)c2C)c1O,2.5*,-11,3,-1,14,10
CC1=Nc2ccccc2/C1=C\c1nc(-c2ccc(F)cc2)oc1O,0.7,-3,0,-3,2,15*
COc1cccc(N2CCN(CC(=O)Nc3nnc(-c4ccccc4)s3)CC2)c1,2*,-12,9,-10,9,-5
COc1ccc(NCc2nnc(SCC(=O)Nc3cc(C(F)(F)F)ccc3Cl)o2)cc1,2.3*,-9,-23,22,8,1
NS(=O)(=O)c1ccc(CNC(=O)/C=C/c2c(Cl)cccc2Cl)cc1,1.1,6,-92,92*,-1,2
